For one sequence, binding signal results are on record in PMC7862700, “An all-to-all approach to the identification of sequence-specific readers for epigenetic DNA modifications on cytosine”.

What all share (test): DAPPL (digital affinity profiling via proximity ligation, sequencing); 10 mM Tris-HCl pH 7.5, 50 mM NaCl, 1 mM DTT, 4% glycerol, room temperature, 30 min; GST-TFs on glutathione beads, 16-mer random dsDNA library, 0.1% formaldehyde crosslink after washing; high values mean tight binding
The target in test [1] is T1, FEV (Homo sapiens, UniProt Q99581 1-238).
T1 sequence: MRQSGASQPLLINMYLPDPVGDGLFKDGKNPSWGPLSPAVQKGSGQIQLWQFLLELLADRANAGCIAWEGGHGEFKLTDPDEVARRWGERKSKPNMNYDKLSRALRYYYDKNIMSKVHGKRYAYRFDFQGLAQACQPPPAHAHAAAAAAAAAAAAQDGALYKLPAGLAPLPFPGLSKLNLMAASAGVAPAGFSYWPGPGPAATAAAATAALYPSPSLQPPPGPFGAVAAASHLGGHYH
To be noted: protein: recombinant; tags: N-terminal GST; dsDNA, one strand shown. Summed up: (§1)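 Pools of DNA-barcoded human transcription factors, expressed in yeast as GST fusions on glutathione beads and combined with a tag-only sample, were incubated with 200 nmole of a 16-mer random double-stranded DNA library. Incubation took 30 min at room temperature in Tris/NaCl/DTT/glycerol buffer and was followed by washing, 0.1% formaldehyde crosslinking, proximity ligation (BsaI/T4 ligase, 1 h, 37 °C), PCR amplification and sequencing on an Illumina NextSeq500. Binding signal is the ratio of a hexamer's read frequency for a factor to its frequency for the tag-only sample.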

In test [2] the target is ETV5 (Homo sapiens, UniProt P41161 1-510). The note with it: protein: recombinant; tags: N-terminal GST; dsDNA, one strand shown. In a few lines:
as §1

For test [3], the target named is HSF1 (Homo sapiens, UniProt Q00613 1-529). The note with it: protein: recombinant; tags: N-terminal GST; chain copies: 3; dsDNA, one strand shown. In a few lines: as §1
HSF1, sequence (Q00613 whole entry): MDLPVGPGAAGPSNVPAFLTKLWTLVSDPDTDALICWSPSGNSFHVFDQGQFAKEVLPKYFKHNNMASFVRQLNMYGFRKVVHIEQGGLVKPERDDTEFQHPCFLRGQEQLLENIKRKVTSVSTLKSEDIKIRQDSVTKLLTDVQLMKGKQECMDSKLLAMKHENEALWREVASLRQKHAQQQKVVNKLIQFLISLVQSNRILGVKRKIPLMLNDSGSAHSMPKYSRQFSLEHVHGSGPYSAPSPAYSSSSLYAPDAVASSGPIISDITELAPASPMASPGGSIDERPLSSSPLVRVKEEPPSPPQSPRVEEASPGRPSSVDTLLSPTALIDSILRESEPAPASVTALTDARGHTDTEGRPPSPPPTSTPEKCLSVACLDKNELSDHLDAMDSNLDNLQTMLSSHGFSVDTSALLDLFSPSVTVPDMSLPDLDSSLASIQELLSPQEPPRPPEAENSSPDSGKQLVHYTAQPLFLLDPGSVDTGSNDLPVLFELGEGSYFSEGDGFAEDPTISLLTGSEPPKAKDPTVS
In test [4] the target is T2, SPIC (Homo sapiens, UniProt Q8N5J4 1-248).
T2 sequence: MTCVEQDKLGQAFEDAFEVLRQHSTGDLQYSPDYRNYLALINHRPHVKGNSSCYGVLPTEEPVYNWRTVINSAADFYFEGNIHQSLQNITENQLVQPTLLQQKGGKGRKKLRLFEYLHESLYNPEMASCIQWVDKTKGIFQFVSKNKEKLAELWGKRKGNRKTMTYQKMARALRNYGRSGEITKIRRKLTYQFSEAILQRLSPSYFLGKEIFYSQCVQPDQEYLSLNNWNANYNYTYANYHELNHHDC
To be noted: protein: recombinant; tags: N-terminal GST; dsDNA, one strand shown. In a few lines: as §1

Test [5] addresses ELF4 (Homo sapiens, UniProt Q99607 1-663). The note with it: protein: recombinant; tags: N-terminal GST; dsDNA, one strand shown. Summed up:
as §1

Test [6] has as its target T3, ELK4 (Homo sapiens, UniProt P28324-2 1-405).
T3 sequence: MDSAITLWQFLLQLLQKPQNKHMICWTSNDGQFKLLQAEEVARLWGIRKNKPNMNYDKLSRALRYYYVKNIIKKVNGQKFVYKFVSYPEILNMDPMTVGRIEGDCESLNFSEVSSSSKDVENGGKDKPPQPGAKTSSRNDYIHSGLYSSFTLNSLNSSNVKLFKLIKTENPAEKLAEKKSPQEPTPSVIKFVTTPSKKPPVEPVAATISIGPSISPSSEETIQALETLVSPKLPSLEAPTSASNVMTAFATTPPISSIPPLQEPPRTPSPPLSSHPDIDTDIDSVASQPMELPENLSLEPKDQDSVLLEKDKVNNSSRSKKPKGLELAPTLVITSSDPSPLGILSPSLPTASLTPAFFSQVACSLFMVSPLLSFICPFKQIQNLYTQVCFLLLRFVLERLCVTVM
The note with it: protein: recombinant; tags: N-terminal GST; dsDNA, one strand shown. In a few lines: as §1

Test [7] concerns the target T4, ETV2 (Homo sapiens, UniProt O00321 1-342).
T4 sequence: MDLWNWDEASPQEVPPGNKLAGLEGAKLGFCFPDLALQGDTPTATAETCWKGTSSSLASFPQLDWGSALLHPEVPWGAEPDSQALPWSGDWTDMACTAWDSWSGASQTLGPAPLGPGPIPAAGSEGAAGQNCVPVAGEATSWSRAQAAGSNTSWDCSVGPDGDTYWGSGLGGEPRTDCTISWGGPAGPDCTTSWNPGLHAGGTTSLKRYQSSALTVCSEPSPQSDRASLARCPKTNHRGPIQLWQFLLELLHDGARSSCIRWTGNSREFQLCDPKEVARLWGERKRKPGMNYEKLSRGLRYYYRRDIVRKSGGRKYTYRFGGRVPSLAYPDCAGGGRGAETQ
To be noted: protein: recombinant; tags: N-terminal GST; dsDNA, one strand shown. In a few lines: as §1

The target of test [8] is T5, ELF3 (Homo sapiens, UniProt P78545 1-371).
T5 sequence: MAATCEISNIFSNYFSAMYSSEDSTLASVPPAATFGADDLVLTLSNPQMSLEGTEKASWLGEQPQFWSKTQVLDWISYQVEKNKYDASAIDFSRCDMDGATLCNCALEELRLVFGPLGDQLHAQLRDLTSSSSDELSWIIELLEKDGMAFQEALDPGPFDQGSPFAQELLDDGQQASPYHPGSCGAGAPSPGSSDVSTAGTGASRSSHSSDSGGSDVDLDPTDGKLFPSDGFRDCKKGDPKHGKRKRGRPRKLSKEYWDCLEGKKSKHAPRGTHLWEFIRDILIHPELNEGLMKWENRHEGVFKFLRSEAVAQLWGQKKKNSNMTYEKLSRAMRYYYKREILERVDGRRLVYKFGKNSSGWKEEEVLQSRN
To be noted: protein: recombinant; tags: N-terminal GST; dsDNA, one strand shown. Summed up:
as §1

Test [9] deals with CRX (Homo sapiens, UniProt O43186 1-299). The note with it: protein: recombinant; tags: N-terminal GST; dsDNA, one strand shown. Summed up: as §1
CRX, sequence (O43186 whole entry): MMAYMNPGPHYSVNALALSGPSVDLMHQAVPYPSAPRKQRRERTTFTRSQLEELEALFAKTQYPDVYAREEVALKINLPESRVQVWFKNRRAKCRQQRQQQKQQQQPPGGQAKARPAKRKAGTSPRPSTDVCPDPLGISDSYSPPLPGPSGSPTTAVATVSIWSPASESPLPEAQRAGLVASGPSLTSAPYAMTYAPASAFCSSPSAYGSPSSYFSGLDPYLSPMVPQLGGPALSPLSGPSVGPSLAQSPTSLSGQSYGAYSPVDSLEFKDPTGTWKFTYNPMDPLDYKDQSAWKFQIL
Test [10] deals with ETV1 (Homo sapiens, UniProt P50549 1-477). To be noted: protein: recombinant; tags: N-terminal GST; dsDNA, one strand shown. In a few lines:
as §1

Test [11] addresses T6, ERF (Homo sapiens, UniProt P50548 1-548).
T6 sequence: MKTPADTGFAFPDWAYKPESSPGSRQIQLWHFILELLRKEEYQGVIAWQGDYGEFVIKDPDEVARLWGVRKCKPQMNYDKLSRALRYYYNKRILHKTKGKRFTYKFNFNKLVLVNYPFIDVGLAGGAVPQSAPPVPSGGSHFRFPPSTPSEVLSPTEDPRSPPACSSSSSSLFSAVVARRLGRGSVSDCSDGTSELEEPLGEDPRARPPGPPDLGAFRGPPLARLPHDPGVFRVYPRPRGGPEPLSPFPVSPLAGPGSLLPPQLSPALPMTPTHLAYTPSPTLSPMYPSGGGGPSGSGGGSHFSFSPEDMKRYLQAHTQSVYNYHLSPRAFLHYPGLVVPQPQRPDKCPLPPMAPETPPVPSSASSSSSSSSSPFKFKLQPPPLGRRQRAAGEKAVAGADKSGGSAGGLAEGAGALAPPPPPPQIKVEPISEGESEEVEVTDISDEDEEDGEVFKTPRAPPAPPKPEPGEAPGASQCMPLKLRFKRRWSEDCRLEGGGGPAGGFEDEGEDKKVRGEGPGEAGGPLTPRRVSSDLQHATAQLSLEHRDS
The note with it: protein: recombinant; tags: N-terminal GST; dsDNA, one strand shown. Summed up: as §1

Test [12] addresses T7, ETV3L (Homo sapiens, UniProt Q6ZN32 1-361).
T7 sequence: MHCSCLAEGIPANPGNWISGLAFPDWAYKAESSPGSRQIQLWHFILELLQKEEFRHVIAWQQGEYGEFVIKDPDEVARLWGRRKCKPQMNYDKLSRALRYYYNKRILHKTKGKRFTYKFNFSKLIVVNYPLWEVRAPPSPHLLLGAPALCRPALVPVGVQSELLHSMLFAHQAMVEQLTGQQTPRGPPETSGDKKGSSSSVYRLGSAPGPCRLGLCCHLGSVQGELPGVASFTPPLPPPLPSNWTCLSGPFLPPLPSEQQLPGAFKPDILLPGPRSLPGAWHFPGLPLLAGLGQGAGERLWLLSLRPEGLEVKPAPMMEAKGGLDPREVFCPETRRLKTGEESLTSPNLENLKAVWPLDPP
The note with it: protein: recombinant; tags: N-terminal GST; dsDNA, one strand shown. In a few lines:
as §1

The target in test [13] is T8, ETS2 (Homo sapiens, UniProt P15036 1-469).
T8 sequence: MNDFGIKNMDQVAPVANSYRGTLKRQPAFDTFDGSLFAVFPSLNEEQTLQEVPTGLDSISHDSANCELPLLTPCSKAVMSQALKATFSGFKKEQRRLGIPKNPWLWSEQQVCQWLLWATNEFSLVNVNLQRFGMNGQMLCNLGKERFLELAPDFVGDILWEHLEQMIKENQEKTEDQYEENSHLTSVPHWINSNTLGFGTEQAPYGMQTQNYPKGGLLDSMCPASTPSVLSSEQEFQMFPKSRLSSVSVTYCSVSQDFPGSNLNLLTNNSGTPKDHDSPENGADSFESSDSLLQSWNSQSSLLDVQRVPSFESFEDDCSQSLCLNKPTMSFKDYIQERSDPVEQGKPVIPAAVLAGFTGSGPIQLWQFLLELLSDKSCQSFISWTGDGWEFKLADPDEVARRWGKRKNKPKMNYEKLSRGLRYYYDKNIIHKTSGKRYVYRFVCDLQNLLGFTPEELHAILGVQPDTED
The note with it: protein: recombinant; tags: N-terminal GST; dsDNA, one strand shown. Summed up:
as §1

Test [14] has as its target T9, SPDEF (Homo sapiens, UniProt O95238 1-335).
T9 sequence: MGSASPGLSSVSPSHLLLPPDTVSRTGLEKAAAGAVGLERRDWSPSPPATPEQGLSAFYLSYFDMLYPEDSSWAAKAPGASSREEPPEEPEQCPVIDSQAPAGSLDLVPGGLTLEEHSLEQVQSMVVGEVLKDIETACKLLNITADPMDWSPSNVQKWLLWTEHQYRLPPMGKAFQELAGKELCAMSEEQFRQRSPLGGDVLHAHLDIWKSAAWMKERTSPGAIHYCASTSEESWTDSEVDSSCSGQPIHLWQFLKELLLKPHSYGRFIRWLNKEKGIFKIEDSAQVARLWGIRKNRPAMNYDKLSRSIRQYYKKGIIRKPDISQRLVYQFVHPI
To be noted: protein: recombinant; tags: N-terminal GST; dsDNA, one strand shown. Summed up: as §1

The target of test [15] is T10, ETV7 (Homo sapiens, UniProt Q9Y603 1-341).
T10 sequence: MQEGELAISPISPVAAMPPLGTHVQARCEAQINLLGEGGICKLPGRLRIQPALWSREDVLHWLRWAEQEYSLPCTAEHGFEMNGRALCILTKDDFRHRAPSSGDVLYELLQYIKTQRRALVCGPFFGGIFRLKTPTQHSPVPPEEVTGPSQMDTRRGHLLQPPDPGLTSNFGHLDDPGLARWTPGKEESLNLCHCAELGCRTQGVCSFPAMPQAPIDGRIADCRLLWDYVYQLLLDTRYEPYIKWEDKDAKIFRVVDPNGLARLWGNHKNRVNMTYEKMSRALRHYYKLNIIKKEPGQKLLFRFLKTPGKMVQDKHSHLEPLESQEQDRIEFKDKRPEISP
The note with it: protein: recombinant; tags: N-terminal GST; dsDNA, one strand shown. In a few lines: as §1

The target in test [16] is T11, ELF5 (Homo sapiens, UniProt Q9UKW6-2 1-255).
T11 sequence: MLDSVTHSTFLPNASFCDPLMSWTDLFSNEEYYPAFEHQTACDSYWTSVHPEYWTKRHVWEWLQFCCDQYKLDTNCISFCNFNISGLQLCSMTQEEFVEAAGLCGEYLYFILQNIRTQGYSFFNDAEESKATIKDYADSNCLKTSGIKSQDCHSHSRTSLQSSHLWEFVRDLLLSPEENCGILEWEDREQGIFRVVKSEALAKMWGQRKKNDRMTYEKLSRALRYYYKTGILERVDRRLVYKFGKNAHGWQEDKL
The note with it: protein: recombinant; tags: N-terminal GST; dsDNA, one strand shown. In a few lines:
as §1

For test [17], the target named is T12, ETV3 (Homo sapiens, UniProt P41162-2 1-143).
T12 sequence: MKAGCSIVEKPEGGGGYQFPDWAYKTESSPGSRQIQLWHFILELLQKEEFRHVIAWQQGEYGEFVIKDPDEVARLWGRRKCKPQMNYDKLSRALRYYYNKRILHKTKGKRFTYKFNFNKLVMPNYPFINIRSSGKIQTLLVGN
The note with it: protein: recombinant; tags: N-terminal GST; dsDNA, one strand shown. In a few lines: as §1

The target in test [18] is ETV6 (Homo sapiens, UniProt P41212 1-452). The note with it: protein: recombinant; tags: N-terminal GST; dsDNA, one strand shown. In a few lines:
as §1

ELF4, sequence (Q99607 whole entry): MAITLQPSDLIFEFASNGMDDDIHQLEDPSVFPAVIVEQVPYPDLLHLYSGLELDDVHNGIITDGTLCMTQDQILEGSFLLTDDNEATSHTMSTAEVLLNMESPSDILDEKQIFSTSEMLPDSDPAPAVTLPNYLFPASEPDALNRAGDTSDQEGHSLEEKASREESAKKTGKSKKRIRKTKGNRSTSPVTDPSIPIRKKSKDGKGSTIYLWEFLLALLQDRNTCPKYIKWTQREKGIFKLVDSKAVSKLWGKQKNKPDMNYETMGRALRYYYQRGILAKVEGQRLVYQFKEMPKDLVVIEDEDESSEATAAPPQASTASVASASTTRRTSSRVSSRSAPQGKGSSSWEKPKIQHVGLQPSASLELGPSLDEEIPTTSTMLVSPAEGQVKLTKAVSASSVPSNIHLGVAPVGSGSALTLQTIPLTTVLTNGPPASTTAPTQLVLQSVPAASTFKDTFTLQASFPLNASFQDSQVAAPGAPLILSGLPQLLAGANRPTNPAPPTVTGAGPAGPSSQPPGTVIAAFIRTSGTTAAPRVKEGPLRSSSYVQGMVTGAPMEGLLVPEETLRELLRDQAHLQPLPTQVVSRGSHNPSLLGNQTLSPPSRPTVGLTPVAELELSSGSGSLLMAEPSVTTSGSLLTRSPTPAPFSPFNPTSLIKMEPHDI
ETV6, sequence (P41212 whole entry): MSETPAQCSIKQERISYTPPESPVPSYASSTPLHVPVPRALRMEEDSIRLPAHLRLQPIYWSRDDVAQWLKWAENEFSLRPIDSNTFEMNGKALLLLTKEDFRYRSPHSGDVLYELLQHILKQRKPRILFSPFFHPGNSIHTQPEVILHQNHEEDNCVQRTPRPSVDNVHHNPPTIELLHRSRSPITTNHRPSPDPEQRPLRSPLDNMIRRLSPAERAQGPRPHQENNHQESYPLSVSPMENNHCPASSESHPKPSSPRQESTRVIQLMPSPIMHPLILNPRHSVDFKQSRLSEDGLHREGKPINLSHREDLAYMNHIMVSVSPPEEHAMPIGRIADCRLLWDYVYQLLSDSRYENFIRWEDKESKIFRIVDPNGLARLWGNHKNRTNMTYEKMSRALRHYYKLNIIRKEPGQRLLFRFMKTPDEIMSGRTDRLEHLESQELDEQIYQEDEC
ETV1, sequence (P50549 whole entry): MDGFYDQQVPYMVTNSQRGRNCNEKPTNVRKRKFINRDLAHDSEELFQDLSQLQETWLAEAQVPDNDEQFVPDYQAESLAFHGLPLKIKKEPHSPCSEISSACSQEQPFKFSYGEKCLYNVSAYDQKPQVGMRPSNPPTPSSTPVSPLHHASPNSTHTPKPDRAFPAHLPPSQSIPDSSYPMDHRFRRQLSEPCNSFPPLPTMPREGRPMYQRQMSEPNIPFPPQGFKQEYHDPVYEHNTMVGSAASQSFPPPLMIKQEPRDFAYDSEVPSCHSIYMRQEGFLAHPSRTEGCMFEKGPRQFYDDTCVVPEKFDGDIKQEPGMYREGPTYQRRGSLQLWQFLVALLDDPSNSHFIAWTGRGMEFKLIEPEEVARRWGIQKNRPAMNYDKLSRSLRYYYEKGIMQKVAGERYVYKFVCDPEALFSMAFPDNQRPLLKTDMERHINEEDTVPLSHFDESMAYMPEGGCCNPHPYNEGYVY
ETV5, sequence (P41161 whole entry): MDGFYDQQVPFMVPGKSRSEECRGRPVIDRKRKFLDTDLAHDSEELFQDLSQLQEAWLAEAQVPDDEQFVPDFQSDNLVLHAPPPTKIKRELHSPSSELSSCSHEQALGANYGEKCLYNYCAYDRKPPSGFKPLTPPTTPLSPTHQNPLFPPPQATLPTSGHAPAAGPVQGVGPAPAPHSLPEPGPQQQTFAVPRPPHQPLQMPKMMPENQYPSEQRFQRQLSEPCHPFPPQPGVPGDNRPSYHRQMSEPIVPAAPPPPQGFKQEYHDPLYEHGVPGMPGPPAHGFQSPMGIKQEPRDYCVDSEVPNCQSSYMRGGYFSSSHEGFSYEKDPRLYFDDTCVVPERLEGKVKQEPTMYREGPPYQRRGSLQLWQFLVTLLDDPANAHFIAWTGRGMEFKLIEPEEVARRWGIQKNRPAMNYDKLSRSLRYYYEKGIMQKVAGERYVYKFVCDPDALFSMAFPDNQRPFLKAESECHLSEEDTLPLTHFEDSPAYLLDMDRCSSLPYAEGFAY

GTCTTT: the binding signal is 1.14 fold enrichment (6-mer frequency, TF over GST control) in test [1]; 1.22 fold enrichment (6-mer frequency, TF over GST control) in [2]; 1.22 fold enrichment (6-mer frequency, TF over GST control) in test [3]; 1.26 fold enrichment (6-mer frequency, TF over GST control) in [4]; 1.22 fold enrichment (6-mer frequency, TF over GST control) in [5]; 1.21 fold enrichment (6-mer frequency, TF over GST control) in test [6]. Moreover, the binding signal in test [7] is 1.12 fold enrichment (6-mer frequency, TF over GST control); in test [8], 1.27 fold enrichment (6-mer frequency, TF over GST control); in test [9] it was 1.24 fold enrichment (6-mer frequency, TF over GST control); in test [10] it was 1.13 fold enrichment (6-mer frequency, TF over GST control); in test [11], 1.27 fold enrichment (6-mer frequency, TF over GST control); in test [12] it was 1.27 fold enrichment (6-mer frequency, TF over GST control). Besides, the binding signal in [13] was 1.26 fold enrichment (6-mer frequency, TF over GST control); in [14], 1.17 fold enrichment (6-mer frequency, TF over GST control); in test [15] it was 1.28 fold enrichment (6-mer frequency, TF over GST control); in test [16], 1.31 fold enrichment (6-mer frequency, TF over GST control); in test [17], 1.26 fold enrichment (6-mer frequency, TF over GST control); in [18], 1.24 fold enrichment (6-mer frequency, TF over GST control).
